Laboratory results taken from PubChem BioAssay (NCATS).
Unmarked numbers belong to inactive results. Records with an inconclusive call do not appear. Calls of active or inactive are those of the source. Unless noted, calls come from the whole dose curve; as a rule, active = well fitted curve in the direction sought with a large enough effect; inconclusive = small, poorly fitted or top-dose-only effect, or another doubt; inactive = no such curve, though single readings can be large; an effect the other way counts as inactive or inconclusive.

Key:
[1] = target: Lysosomal acid glucosylceramidase (Homo sapiens) (UniProt P04062); test: Glucocerebrosidase-p2 (AID 348; in the data active = potency below about 10 µM; note: potency is the fitted concentration of half-maximal effect); conditions: purified GBA, blue fluorogenic substrate, 40 min
Chain of Lysosomal acid glucosylceramidase (Homo sapiens) (P04062 whole entry, looked up): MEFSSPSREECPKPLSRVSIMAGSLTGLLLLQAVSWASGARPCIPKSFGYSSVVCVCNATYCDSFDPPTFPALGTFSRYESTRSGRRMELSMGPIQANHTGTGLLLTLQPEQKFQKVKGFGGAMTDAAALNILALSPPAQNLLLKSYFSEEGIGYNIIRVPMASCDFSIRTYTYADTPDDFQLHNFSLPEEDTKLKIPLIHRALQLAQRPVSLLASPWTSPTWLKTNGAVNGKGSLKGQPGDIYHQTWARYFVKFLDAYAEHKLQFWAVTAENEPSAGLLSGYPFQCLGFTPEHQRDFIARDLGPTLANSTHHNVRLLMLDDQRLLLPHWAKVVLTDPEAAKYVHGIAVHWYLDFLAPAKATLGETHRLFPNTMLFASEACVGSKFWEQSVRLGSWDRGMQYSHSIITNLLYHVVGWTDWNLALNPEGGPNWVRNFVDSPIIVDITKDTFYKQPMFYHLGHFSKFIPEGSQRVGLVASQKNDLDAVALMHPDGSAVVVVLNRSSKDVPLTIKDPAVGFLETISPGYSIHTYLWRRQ
Outline: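 Normal human glucocerebrosidase (0.2 nM) with blue fluorogenic substrate (80 uM final) in citrate/phosphate pH 5.9 with 10mM sodium taurocholate, 0.01% tween-20; 40 min RT, NaOH/glycine stop; fluorescence Ex 365/Em 440; AC50 from a titration from 0.6 nM upwards.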

[2] = AP1 Signaling Pathway (AID 357; active = well fitted curve in either direction with a large enough effect, not every such curve was filed as active; note: % is set by controls: 0 for no effect and ±100 for the full control effect); conditions: ME-180 AP-1-bla reporter, EGF-induced, beta-lactamase ratio, 5 h; at 7.69 µM (top of the series) unless noted
Outline: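 ME-180 cells with beta-lactamase reporter under AP-1 response element, stimulated with EC50 EGF; compounds tested in titration series, 5 h at 37 °C. CCF4 substrate added 2.5 h at room temperature; 460/530 nm emission ratio gave %activity and AC50.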

[3] = target: Cytochrome P450 1A2 (Homo sapiens) (UniProt P05177); test: p450-cyp1a2 (AID 410; calls by dose curve; note: potency is the fitted concentration of half-maximal effect); conditions: recombinant CYP1A2, luciferin-ME demethylation, luminescence; series mostly up to 57 µM
Chain of Cytochrome P450 1A2 (Homo sapiens) (P05177 whole entry, looked up): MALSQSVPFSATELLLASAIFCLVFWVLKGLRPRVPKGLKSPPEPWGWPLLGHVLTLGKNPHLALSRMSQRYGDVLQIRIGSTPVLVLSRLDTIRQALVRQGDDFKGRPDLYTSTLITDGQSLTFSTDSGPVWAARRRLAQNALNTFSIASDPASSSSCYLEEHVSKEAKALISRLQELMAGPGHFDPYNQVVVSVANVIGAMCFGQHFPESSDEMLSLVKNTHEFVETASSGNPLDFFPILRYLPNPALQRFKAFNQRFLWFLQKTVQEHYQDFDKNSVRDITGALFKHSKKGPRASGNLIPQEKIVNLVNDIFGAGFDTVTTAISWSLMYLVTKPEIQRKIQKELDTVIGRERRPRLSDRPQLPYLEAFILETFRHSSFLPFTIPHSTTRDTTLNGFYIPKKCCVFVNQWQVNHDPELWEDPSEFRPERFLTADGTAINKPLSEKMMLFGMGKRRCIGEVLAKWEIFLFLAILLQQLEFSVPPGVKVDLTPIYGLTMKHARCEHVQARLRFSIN
Outline: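 O-Demethylation of luciferin 6' methyl ether by human CYP1A2 is monitored as luciferase luminescence. Substrate sits at Km (100uM); enzyme is 20nM. Values are scaled to 57 uM furafylline as maximal inhibition.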

[4] = NFAT Signaling Pathway (AID 444; active = well fitted curve in either direction with a large enough effect, not every such curve was filed as active;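 note: carbachol stimulus at about its EC50 of 1 µM final; % is set by controls: 0 for no effect and ±100 for the full control effect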); conditions: Jurkat NFAT-bla M1, carbachol, beta-lactamase ratio, 5 h; at 7.69 µM (top of the series) unless noted
Outline: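 Jurkat cells with NFAT-driven β-lactamase reporter and co-expressed M1 receptor, stimulated with carbachol (final 1 uM, ~EC50), compound titration, 5 h at 37 °C. CCF4 loaded 1 h at RT; 460/530 nm ratio gave %activity and AC50.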

[5] = Stat Signaling Pathway (AID 446; active = well fitted curve in either direction with a large enough effect, not every such curve was filed as active;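 note: ME-180 cervical cancer cells given 40 pM IL-6 alongside compound; SIE-controlled beta-lactamase reporter measured as 460/530 nm FRET emission ratio; % is set by controls: 0 for no effect and ±100 for the full control effect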); conditions: ME-180 (cervical carcinoma) SIE beta-lactamase reporter, IL-6 stimulated, 5 h; at 7.69 µM (top of the series) unless noted
Outline: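 FRET read-out (405 nm excitation, 460/530 nm emission) of a beta-lactamase reporter under a STAT-inducible element in ME-180 cervical carcinoma cells. Cells with compound receive 40 pM IL-6 for 5 h. Values are normalised to AC90 stimulation and AC90 JAK-inhibitor controls.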

[6] = target: Glucocorticoid receptor (Homo sapiens) (UniProt P04150); test: GR-GFP Redistribution (AID 450;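 active = compounds whose dose series gives a full or clear partial fitted curve of increased nuclear translocation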; note: potency is the fitted concentration of half-maximal effect); conditions: U2OS GR-GFP nuclear translocation, laser cytometry, 2 h
Chain of Glucocorticoid receptor (Homo sapiens) (P04150 whole entry, looked up, the tested form may be a part): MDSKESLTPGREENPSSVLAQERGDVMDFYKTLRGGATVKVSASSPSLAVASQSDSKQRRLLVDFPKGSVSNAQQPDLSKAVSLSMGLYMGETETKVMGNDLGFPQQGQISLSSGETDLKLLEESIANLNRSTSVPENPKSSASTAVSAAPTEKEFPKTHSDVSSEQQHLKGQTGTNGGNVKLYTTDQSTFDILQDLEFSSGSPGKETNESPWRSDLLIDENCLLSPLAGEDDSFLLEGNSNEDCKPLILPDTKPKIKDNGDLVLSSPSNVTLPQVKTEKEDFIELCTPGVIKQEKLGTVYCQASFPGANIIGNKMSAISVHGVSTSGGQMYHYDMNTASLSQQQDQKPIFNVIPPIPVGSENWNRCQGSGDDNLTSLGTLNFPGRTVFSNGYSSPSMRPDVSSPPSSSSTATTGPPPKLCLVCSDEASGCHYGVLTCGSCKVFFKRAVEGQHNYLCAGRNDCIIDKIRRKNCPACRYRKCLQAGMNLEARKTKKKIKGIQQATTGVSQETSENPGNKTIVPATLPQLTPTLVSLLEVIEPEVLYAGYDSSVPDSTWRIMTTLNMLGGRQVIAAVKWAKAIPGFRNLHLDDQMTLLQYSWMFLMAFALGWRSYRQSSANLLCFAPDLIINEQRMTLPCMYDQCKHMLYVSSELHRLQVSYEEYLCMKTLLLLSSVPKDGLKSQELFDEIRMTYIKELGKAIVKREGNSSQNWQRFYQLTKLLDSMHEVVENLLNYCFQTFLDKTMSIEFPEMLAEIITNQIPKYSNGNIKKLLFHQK

[7] = target: Glucocorticoid receptor (Homo sapiens) (UniProt P04150); test: GR-EFC Redistribution (AID 451; calls by dose curve; note: potency is the fitted concentration of half-maximal effect); conditions: CHO-K1 GR-EFC translocation, beta-gal luminescence, 2 h
Outline: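 CHO-K1 cells expressing nuclear EA and GR-ED fragments of b-gal; compounds titrated up to 46 uM final, 2 h at 37 C. GR nuclear translocation read as complemented b-gal luminescence after 1 h RT detection.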

[8] = target: Mitogen-activated protein kinase 10 (Mus musculus) (UniProt Q61831); test: JNK3 AlphaScreen Assay (AID 530; active = well fitted curve in either direction with a large enough effect, not every such curve was filed as active;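 note: kinase came from lysate of stimulated human HepG2 cells; signal reports phosphorylation of biotinylated GST-cJun 1-79 at Ser73 with 10 µM ATP; % is set by controls: 0 for no effect and ±100 for the full control effect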); conditions: JNK3 lysate, c-Jun phosphorylation; series mostly up to 57.1 µM
Outline: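 Activity was read by AlphaScreen after JNK3-containing HepG2 lysate (cytokine pre-activated) phosphorylated biotinylated GST-cJun with 10 uM ATP at room temperature. Phospho-Ser73 cJun antibody with Protein-A acceptor beads provided detection.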

[9] = target: Cytochrome P450 2C9 (Homo sapiens) (UniProt P11712); test: qHTS Assay for Inhibitors and Substrates of Cytochrome P450 2C9 (AID 883); conditions: recombinant CYP2C9, luciferin-H luminescence, 60 min; series mostly up to 57.1 µM; note: potency is the fitted concentration of half-maximal effect; nearly all actives have a fitted effect of over 60% in size
Outline: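 Human CYP2C9 (10nM) with Luciferin-H at 100uM (its KM) in 25mM KPO4; compound preincubated 10 min at 37C, then NADPH regeneration for 60 min at 37C. Luciferin read by luminescence after detection reagent; normalized to 57uM sulphaphenazole as full inhibition.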

[10] = target: Cytochrome P450 3A4 (Homo sapiens) (UniProt P08684); test: qHTS Assay for Activators of Cytochrome P450 3A4 (AID 885); conditions: recombinant CYP3A4, Luciferin-PPXE luminescence, 60 min; series mostly up to 57.1 µM; note: nearly all actives have a fitted effect of over 65% in size
Chain of Cytochrome P450 3A4 (Homo sapiens) (P08684 whole entry, looked up): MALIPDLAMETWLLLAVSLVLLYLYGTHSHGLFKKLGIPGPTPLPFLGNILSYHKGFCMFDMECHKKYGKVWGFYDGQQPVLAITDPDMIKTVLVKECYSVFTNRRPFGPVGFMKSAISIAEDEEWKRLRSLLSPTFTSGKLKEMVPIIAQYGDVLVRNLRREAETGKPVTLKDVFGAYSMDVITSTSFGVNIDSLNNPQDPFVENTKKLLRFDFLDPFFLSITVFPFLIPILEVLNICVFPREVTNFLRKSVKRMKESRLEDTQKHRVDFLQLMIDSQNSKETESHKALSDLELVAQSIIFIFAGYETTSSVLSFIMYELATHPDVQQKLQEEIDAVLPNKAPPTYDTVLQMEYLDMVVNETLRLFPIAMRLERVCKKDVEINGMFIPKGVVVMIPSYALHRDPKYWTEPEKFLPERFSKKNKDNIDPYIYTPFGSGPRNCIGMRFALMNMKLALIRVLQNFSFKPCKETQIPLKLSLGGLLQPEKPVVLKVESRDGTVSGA
Outline: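 Luminescent readout of luciferin formed from 25 uM Luciferin-PPXE (KM level) by 20 nM CYP3A4 in 200 mM KPO4, with 60 min NADPH-driven reaction at room temperature after 10 min compound exposure. Ketoconazole (57 uM) defined 100% inhibition.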

[11] = target: Cytochrome P450 2C19 (Homo sapiens) (UniProt P33261); test: qHTS Assay for Inhibitors and Substrates of Cytochrome P450 2C19 (AID 899); conditions: recombinant CYP2C19, luciferin-H EGE luminescence; series mostly up to 57.1 µM; note: potency is the fitted concentration of half-maximal effect; nearly all actives have a fitted effect of over 60% in size
Chain of Cytochrome P450 2C19 (Homo sapiens) (P33261 whole entry, looked up): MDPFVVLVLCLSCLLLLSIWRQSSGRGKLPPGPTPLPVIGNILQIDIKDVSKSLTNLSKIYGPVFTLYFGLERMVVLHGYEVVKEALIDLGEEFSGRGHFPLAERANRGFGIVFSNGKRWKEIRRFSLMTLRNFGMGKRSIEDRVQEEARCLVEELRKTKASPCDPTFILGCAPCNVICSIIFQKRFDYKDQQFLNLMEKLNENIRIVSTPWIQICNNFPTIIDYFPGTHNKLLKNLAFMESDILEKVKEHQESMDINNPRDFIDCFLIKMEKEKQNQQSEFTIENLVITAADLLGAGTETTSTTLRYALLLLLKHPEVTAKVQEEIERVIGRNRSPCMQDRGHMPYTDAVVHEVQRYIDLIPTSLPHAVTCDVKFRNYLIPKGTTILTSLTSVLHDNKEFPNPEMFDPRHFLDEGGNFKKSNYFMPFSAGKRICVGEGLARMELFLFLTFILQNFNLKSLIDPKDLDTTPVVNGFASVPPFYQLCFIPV
Outline: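 5 nM human CYP2C19 with 10uM Luciferin-H EGE (at KM) in 50mM KPO4, compound preincubated 10 min at 37C, then NADPH regeneration for 60 min at 37C. Luciferin read by luminescence after detection reagent; normalized to 57uM ketoconazole as full inhibition.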

[12] = target: Dual specificity protein kinase CLK4 (Homo sapiens) (UniProt Q9HAZ1); test: qHTS Assay for Inhibitors of CDC-like Kinase 4 (Kinase-Glo Assay) (AID 1770); conditions: recombinant Clk4, Kinase-Glo ATP depletion luminescence; series mostly up to 66.7 µM; note: nearly all actives have a fitted effect of over 65% in size; note: potency is the fitted concentration of half-maximal effect
Chain of Dual specificity protein kinase CLK4 (Homo sapiens) (Q9HAZ1 whole entry, looked up): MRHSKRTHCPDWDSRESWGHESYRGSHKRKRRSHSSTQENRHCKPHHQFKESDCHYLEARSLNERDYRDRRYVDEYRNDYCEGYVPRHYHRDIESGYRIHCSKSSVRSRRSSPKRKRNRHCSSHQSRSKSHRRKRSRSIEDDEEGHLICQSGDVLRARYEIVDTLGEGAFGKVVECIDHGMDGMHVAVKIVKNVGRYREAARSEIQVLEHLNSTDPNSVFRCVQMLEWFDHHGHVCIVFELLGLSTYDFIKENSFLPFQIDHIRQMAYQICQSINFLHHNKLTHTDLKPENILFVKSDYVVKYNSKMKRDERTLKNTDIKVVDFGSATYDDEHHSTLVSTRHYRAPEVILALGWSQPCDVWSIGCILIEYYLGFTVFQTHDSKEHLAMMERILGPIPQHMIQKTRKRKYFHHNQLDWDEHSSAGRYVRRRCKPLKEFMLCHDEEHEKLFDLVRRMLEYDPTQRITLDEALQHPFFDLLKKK
Outline: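 Inhibition was judged from remaining ATP, measured by Ultra-Glo luciferase bioluminescence after Clk4 (25 nM) had acted on RS peptide at 1 uM ATP for 4.5 hours, room temperature.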

[13] = target: Dual specificity protein kinase CLK4 (Homo sapiens) (UniProt Q9HAZ1); test: qHTS Assay for Inhibitors of CDC-like Kinase 4 (ADP-Glo Assay) (AID 1771); conditions: recombinant CLK4, ADP-Glo luminescence; series mostly up to 80 µM; note: nearly all actives have a fitted effect of over 70% in size; note: potency is the fitted concentration of half-maximal effect
Outline: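 Compounds are pin-transferred onto substrate mix (100 uM RS peptide, 1 uM ATP), then 25 nM Clk4 is added. After 1 hr at room temperature, ADP-Glo reagent runs 45 min, detection reagent 30 min, then luminescence is read.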

[14] = target: Dual specificity protein kinase CLK4 (Homo sapiens) (UniProt Q9HAZ1); test: qHTS Assay for Inhibitors of CDC-like Kinase 4 (ADP-FP Assay) (AID 1795); conditions: Transcreener ADP fluorescence polarization; series mostly up to 50 µM; note: nearly all actives have a fitted effect of over 60% in size; note: potency is the fitted concentration of half-maximal effect
Outline: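 Inhibition of ADP formation by 6.25 nM Clk4 is measured using 1 uM ATP and 100 uM RS repeat peptide over one hour. Produced ADP displaces a fluorescent tracer from antibody, lowering polarization.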

[15] = target: Ubiquitin carboxyl-terminal hydrolase 1 (Homo sapiens) (UniProt O94782); test: Inhibitors of USP1/UAF1: Pilot qHTS (AID 504865); conditions: purified USP1/UAF1, Ub-rhodamine cleavage fluorescence; series mostly up to 54.9 µM;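 note: rhodamine fluorescence freed from ubiquitin-rhodamine substrate followed over time; top concentration of the series differs between compounds; % is set by controls: 0 for no effect and ±100 for the full control effect; nearly all actives have a fitted effect of over 35% in size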
Chain of Ubiquitin carboxyl-terminal hydrolase 1 (Homo sapiens) (O94782 whole entry, looked up): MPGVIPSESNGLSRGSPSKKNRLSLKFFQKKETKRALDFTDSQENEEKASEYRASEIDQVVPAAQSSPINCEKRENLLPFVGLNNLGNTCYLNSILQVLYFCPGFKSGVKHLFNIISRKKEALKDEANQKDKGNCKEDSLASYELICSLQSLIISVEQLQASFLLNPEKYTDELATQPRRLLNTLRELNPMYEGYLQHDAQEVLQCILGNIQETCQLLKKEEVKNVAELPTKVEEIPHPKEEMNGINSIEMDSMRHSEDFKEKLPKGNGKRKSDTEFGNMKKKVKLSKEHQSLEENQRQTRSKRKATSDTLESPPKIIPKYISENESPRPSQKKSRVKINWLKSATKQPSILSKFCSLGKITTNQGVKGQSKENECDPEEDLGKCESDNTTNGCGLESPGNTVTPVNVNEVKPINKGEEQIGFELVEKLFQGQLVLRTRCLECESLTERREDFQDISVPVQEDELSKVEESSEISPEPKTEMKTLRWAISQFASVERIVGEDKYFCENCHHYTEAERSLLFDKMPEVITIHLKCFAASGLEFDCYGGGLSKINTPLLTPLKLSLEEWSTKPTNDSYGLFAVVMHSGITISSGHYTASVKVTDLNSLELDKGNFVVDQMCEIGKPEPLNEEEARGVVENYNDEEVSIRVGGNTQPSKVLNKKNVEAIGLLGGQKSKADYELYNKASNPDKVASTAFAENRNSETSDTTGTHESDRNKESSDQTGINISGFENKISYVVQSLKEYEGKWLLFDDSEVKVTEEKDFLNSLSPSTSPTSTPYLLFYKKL
Outline: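 Kinetic fluorescence assay: 1nM USP1/UAF1, 15 min compound preincubation, then 150nM Ub-Rho; 480/540 nm.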

[16] = Primary qHTS for small molecule stabilizers of the endoplasmic reticulum resident proteome: Secreted ER Calcium Modulated Protein (SERCaMP) assay (AID 1508630); conditions: SH-SY5Y GLuc-SERCaMP (Gaussia luciferase released on ER calcium loss) secretion, thapsigargin, luminescence; series mostly up to 38.4 µM; note: % is set by controls: 0 for no effect and ±100 for the full control effect
Outline: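 The SH-SY5Y reporter protocol was run at 3 concentrations up to 38.3 uM (primary) or 11 concentrations (follow-up): 16 h compound, 100 nM thapsigargin for 4 h, then extracellular luciferase luminescence.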

[17] = target: Cytochrome P450 3A4 (Homo sapiens) (UniProt P08684); test: qHTS Assay for Inhibitors and Substrates of Cytochrome P450 3A4 (AID 884); conditions: recombinant CYP3A4, Luciferin-PPXE luminescence; series mostly up to 57.1 µM; note: potency is the fitted concentration of half-maximal effect; nearly all actives have a fitted effect of over 50% in size
Outline: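 Luminescent readout of luciferin produced by CYP3A4 (20 nM) dealkylation of Luciferin-PPXE, 25 uM (its KM). NADPH-driven reaction ran 60 min at RT after 10 min compound preincubation; data scaled to 57 uM ketoconazole as 100% inhibition.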

[18] = target: 3',5'-cyclic-AMP phosphodiesterase 4B (Homo sapiens) (UniProt Q07343); test: qHTS Assay for Inhibitors of PDE-IV (AID 607; active = well fitted activation curve with a large enough effect in the main read-out, with a control signal flat, not every such curve was filed as active; note: % of control where 0% means no effect); conditions: HEK293 ACTOne CNG channel cells, membrane potential fluorescence; series mostly up to 22.9 µM
Chain of 3',5'-cyclic-AMP phosphodiesterase 4B (Homo sapiens) (Q07343 whole entry, looked up): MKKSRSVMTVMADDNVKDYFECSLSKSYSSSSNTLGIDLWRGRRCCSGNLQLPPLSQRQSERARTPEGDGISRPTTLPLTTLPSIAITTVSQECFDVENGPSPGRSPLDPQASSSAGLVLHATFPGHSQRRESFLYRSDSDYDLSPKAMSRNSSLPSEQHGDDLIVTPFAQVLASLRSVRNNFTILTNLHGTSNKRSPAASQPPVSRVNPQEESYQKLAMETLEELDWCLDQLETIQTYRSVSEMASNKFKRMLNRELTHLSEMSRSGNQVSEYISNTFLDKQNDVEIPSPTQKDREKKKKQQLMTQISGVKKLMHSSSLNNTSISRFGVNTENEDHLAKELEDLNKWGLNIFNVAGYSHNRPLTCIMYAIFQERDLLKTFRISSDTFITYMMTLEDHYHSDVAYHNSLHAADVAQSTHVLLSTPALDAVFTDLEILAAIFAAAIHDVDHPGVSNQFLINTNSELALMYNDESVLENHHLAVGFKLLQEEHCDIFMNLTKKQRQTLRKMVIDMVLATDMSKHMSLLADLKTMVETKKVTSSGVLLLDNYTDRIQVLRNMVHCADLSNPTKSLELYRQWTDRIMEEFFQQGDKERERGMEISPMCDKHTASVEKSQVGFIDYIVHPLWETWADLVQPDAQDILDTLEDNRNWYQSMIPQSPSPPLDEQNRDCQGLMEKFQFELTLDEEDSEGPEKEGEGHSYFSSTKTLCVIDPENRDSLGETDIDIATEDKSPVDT
Outline: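 Cell-based read-out of cAMP via a modified cyclic nucleotide-gated channel and membrane potential dye (535/590 nm) in HEK293 cells expressing PDE4 endogenously. Compounds tested up to 22.9 uM final; 100 uM RO 20-1724 reference.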

SMILES | Potency [1] [µM] | activity change, negative = inhibition [2] [%] | Potency [3] | activity change, negative = inhibition [4] [%] | activity, negative = inhibition [5] [%] | Potency [6] [µM] | Potency [7] [µM] | Potency [8] | Potency [9] | Potency [10] | Potency [11] | Potency [12] | Potency [13] | Potency [14] | Potency [15] | outcome [16] | Potency [17] | Potency [18]
O=c1c(-c2cccc(F)c2)nc2cncnc2n1Cc1ccccc1Cl | > 11.4 | -4.26 | 3.98 µM (active) | -7.87 | 4.32 | > 9.22 | > 46 | inactive | 7.94 µM (active) | inactive | 0.794 µM (active) | inactive | inactive | inactive | inactive | inactive | – | –
CS(=O)(=O)Nc1cccc(-c2cncnc2NCc2ccccc2)c1 | > 11.4 | -1.31 | 25.1 µM (active) | 3.36 | -2.08 | > 46 | > 46 | inactive | 0.398 µM (active) | inactive | – | inactive | inactive | inactive | inactive | inactive | 0.631 µM (active) | –
COc1ccc(-n2c(=O)c(C)nc3cnc(N4CCOCC4)nc32)cc1 | > 11.4 | -10.2 | 12.6 µM (active) | 3.24 | -6.68 | > 9.22 | > 46 | inactive | – | inactive | – | inactive | inactive | inactive | inactive | inactive | – | inactive
COc1cccc(-c2cc(NCc3ccccc3)ncn2)c1 | > 11.4 | -18.4 | 2 µM (active) | 13.6 | -5.77 | > 46 | > 46 | inactive | – | inactive | 7.94 µM (active) | 15.8 µM (active) | 28.2 µM (active) | 12.6 µM (active) | inactive | inactive | – | –
COCCn1c(=O)c(-c2cn(C)c3ccccc23)nc2cnc(OCc3ccccc3)nc21 | > 11.4 | -1.93 | 5.01 µM (active) | -4.76 | 23.6 | > 9.22 | > 46 | inactive | – | inactive | – | inactive | inactive | inactive | inactive | inactive | – | –
CN1CCN(c2ncc3ncc(=O)n(CCc4ccccc4)c3n2)CC1 | > 11.4 | -5.68 | 3.98 µM (active) | -2.1 | 9.6 | > 9.22 | > 46 | inactive | – | inactive | 6.31 µM (active) | 25.1 µM (active) | 15.8 µM (active) | inactive | inactive | inactive | – | inactive
CS(=O)(=O)Nc1cccc(-c2cncnc2NCc2cccnc2)c1 | > 11.4 | 10.9 | 15.8 µM (active) | -3.98 | -1.28 | > 46 | > 46 | inactive | – | inactive | 3.16 µM (active) | inactive | inactive | inactive | inactive | inactive | – | inactive
Cn1c(=O)c(-c2ccccc2)nc2cnc(OCc3ccccc3)nc21 | > 11.4 | -1.1 | 1.58 µM (active) | 4.72 | -3.56 | > 9.22 | > 46 | inactive | – | inactive | – | inactive | inactive | inactive | inactive | inactive | – | inactive
COc1ccc(-n2c(=O)c(-c3cc(F)cc(F)c3)nc3cncnc32)cc1 | > 11.4 | -5 | 12.6 µM (active) | -16 | 6.92 | > 9.22 | > 46 | inactive | – | inactive | – | inactive | inactive | inactive | inactive | inactive | – | inactive
Cc1cccc(CNc2ncncc2-c2ccc(C(=O)N(C)C)cc2)c1 | > 11.4 | -19 | 15.8 µM (active) | 11.4 | 1.97 | > 46 | > 46 | – | – | inactive | – | inactive | inactive | inactive | inactive | inactive | 0.631 µM (active) | inactive
Cc1ccccc1-c1cncnc1Nc1ccccc1 | > 11.4 | -10.9 | 15.8 µM (active) | -1.77 | 16 | > 46 | > 46 | inactive | – | inactive | 3.16 µM (active) | inactive | inactive | inactive | inactive | inactive | 0.631 µM (active) | –
